A549 tox = counter-screen for Nrf2 inhibitors: cytotoxicity in A549 cells | 0.16% of 390,000 active | A549 ARE-Fluc cells, CellTiter-Fluor viability, 18-24 h | Potency, µM (highest dose often 46 µM), actives largely listed as inhibitors | AID 504648
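A549 ARE_Fluc cells in 5% FBS OPTI-MEM were exposed to compounds in concentration-response for 18-24 h at 37 deg C. Viability was read by CellTiter-Fluor fluorescence (Ex 405/Em 525) after 30 min, before the luciferase read.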
Nrf2 activator = activates Nrf2 signaling; 0.31% of 410,000 active; Potency, µM (series often up to 46.1 µM), hits mostly activators; AREc32 ARE-luciferase reporter (MCF7-derived line), luminescence, 24 h; AID 624171; note: nearly all actives have a fitted effect of over 65% in size
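Nrf2 activation is followed as ARE-luciferase induction in the AREc32 line after one day of compound treatment; luminescence is read with Steady-Glo.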
IDH1 R132H inh = blocks human mutant IDH1 R132H enzyme. O75874. IDH1-R132H enzyme, NADPH consumption, diaphorase/resazurin fluorescence. Potency, µM (top dose mostly 76.6 µM), actives largely listed as inhibitors. 0.093% of 390,000 active; note: nearly all actives have a fitted effect of over 65% in size
Target sequence (O75874 whole entry R132H, stated change not applied): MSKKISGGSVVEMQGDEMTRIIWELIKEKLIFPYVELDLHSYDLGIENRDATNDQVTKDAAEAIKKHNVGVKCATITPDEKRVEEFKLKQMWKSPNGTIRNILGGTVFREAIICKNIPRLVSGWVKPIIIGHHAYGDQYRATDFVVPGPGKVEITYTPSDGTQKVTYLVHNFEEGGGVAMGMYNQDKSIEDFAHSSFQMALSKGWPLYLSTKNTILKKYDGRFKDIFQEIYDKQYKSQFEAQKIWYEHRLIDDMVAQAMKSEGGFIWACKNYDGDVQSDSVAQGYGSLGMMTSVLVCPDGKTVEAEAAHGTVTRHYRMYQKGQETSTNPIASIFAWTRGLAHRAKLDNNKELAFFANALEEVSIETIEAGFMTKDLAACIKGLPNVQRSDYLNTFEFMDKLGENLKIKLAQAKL
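IDH1-R132H (0.5 ug/mL) preincubated 30 min with compound, then NADPH (0.016 mM) and alpha-KG (2 mM) added; 80 min at RT, pH 7.5. Remaining NADPH coupled via diaphorase/resazurin to fluorescence (540/590 nm); concentration-response curves normalized to no-enzyme control.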
Nrf2 inh = Nrf2 pathway inhibition. A549 ARE-Fluc reporter, luciferase luminescence, 18-24 h. Potency, µM (doses to about 46 µM), actives largely listed as inhibitors. 2.1% of 360,000 active; note: nearly all actives have a fitted effect of over 60% in size
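Reporter: ARE-Fluc in A549. Exposure: 18-24 h, 37 °C, 5% CO2, 5% FBS OPTI-MEM. Readouts: fluorescent cytotoxicity (CellTiter-Fluor), then luminescent Nrf2 signal after BugLite.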
ELG1 repair inh = blocks ELG1-dependent DNA repair in HEK293T cells | HEK293T ELG1-luciferase reporter, luminescence, 16 h; DNA damage induced by 5-fluorouridine | AID 504467 | Potency, µM (titrated, usually from 46.1 µM), usual class: inhibitors | 2.3% of 330,000 active; note: nearly all actives have a fitted effect of over 55% in size
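DMSO vehicle served as the neutral condition. Each well held 2,000 cells given 5-fluorouridine plus compound; after 16 hr at 37 °C/5% CO2, ONE-Glo was added and luciferase measured 30 min later.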
A number is an active result; 0 = inactive; ? = inconclusive; - = no result shown. This is a sample that favours compounds with a hit; in the whole collection about 3.8% have one here. Calls come from the whole dose curve; as a rule, active = well fitted curve in the direction sought with a large enough effect; inconclusive = small, poorly fitted or top-dose-only effect, or another doubt; inactive = no such curve, though single readings can be large; an effect the other way counts as inactive or inconclusive.

SMILES	A549 tox	Nrf2 activator	IDH1 R132H inh	Nrf2 inh	ELG1 repair inh
CCc1ccc(NC(=O)C(Cc2ccccc2)NS(=O)(=O)c2ccc3c(c2)CCN3C(C)=O)cc1 (stereo not given)	0	0	0	0	-
Cc1ccc(C)c(-n2cc(-c3ccccc3)nc2SCC(=O)Nc2ccccc2)c1	0	0	0	-	-
Cc1ccccc1NC1=C(C(=O)c2ccccc2)N(C)S(=O)(=O)c2ccccc21	0	0	0	?	0
C[C@H]1COC(=O)[C@H](NC(=O)OCC2c3ccccc3-c3ccccc32)C/C=C\C[C@H](CC(=O)N(CCO)Cc2ccccc2)C(=O)N1	0	0	0	0	25.9µM
Oc1ccc(Nc2nc(-c3ccccc3F)nc3ccccc23)cc1	0	0	0	0	0
Cc1ccc(C(=O)N2CCN(c3ccc(NC(=O)COc4ccccc4C)cc3)CC2)cc1	?	0	0	21µM	?
Cc1ccc(OCCCCn2ccnc2C)c(C)c1	0	0	0	?	12µM
O=C(NCC1CCOCC1)c1cc(COc2cccc(C(F)(F)F)c2)on1	0	0	0	23.1µM	16.4µM
CCOC(=O)C1CCN(C(=O)c2ccc(N3CCCC3=O)cc2)CC1	0	0	0	0	0
CCOC(=O)CSc1nc2cc3c(cc2cc1C#N)OCO3	0	0	0	?	?
CCc1ccc(NC(=O)CC2C(=O)OCCN2CC)cc1 (stereo not given)	0	0	0	?	-
CCOC(=O)c1sc2nc(CC(=O)OC)nc(NCc3ccc(Cl)cc3)c2c1C	0	0	0	-	5.8µM
COC(=O)[C@@]12OC[C@]34[C@H]([C@@H](O)[C@@H]1O)[C@@]1(C)C(=O)C(O[C@@H]5OC(CO)[C@@H](O)[C@@H](O)[C@@H]5O)=C[C@@H](C)[C@@H]1C[C@H]3OC(=O)[C@H](OC(=O)/C=C(\C)C(C)(C)OC(C)=O)[C@@H]24 (stereo not given in full)	?	0	0	2.9µM	6.5µM
Cc1ccc(S(=O)(=O)Nc2ccc(Cl)cc2C(=O)c2ccc(F)cc2)cc1	0	0	0	?	0
Cn1c(CCN2CCN(c3ccccn3)CC2)nc2cc(NC(=O)COc3ccc(Cl)cc3)ccc21	?	0	0	?	9.2µM
Cc1ccc2cc(CN(CC3CCCO3)S(=O)(=O)c3c(C)ccc4nsnc34)c(=O)[nH]c2c1 (stereo not given)	0	0	0	0	0
Cc1noc(NC(=O)c2c(-c3c(Cl)cccc3Cl)noc2C)c1[N+](=O)[O-]	0	0	0	14.6µM	?
CCOC(=O)c1c(C)n(-c2ccccc2)c2ccc(OC(=O)c3cccc(OC)c3OC)cc12	0	0	0	0	-
COc1cc(C(C(=O)NC2CCCCC2)N(C(=O)Cc2c[nH]c3ccccc23)c2ccccc2C)cc(OC)c1OC (stereo not given)	0	0	0	0	0
CN1CCN(c2ccccc2NC(=O)c2cc3ccccc3o2)CC1	0	0	0	-	0
COc1ccccc1N(C)S(=O)(=O)c1ccc(C(=O)N2CCC2)cc1	0	0	0	0	0
Cc1cccc(NC(=O)c2ccc(Cn3nc(N4CCN(c5ccccc5)CC4)ccc3=O)o2)c1C	?	0	0	21µM	-
O=C(Cn1cc(C(F)(F)F)ccc1=O)N/N=C/c1ccccc1O	0	0	0	0	18.3µM
O=C1CSC(c2cn(-c3ccccc3)nc2-c2cc3ccccc3oc2=O)N1Cc1ccccc1 (stereo not given)	0	0	0	?	20.6µM
CCCCn1c(SCC(=O)Nc2cc(NC(=O)c3ccco3)ccc2C)nc2ccccc2c1=O	0	0	0	?	16µM
SMILES	A549 tox	Nrf2 activator	IDH1 R132H inh	Nrf2 inh	ELG1 repair inh
CCC(C)Sc1ccc(-c2nc3ccc(C)cn3c2NCc2ccccc2)cc1OC (stereo not given)	?	0	0	?	?
CCCNc1nc(Nc2ccc(C)c(Cl)c2)c2cnn(C)c2n1	0	0	0	?	15µM
COc1ccc(-c2cc(-c3nnc(COC(=O)CC4CC5CCC4C5)o3)c3ccccc3n2)cc1OC (stereo not given)	0	0	0	0	18µM
O=C1CSC(c2ccccn2)N1c1ccc(C(F)(F)F)cc1 (stereo not given)	0	0	0	?	0
Cc1cccc(-c2nc(SCC(=O)Nc3cccc(C(F)(F)F)c3)n3[nH]c(=O)cc3n2)c1	0	0	0	0	-
COc1cc(C)ccc1OCCSc1nc2ccc(NC(=O)c3ccco3)cc2s1	0	0	0	?	-
N#CC1=C(N)N2C(=C(C#N)C1c1cccc(Br)c1)Nc1ccccc12 (stereo not given)	0	0	0	0	2.91µM
COc1ccc(NS(=O)(=O)c2ccc3oc(SC)nc3c2)cc1	0	0	0	21µM	0
CC1CN(S(=O)(=O)c2cccc(C(=O)N(Cc3nnc(-c4ccccc4Cl)o3)C3CC3)c2)CC(C)O1 (stereo not given)	0	0	0	0	5.8µM
COc1ccc(NC(=O)Nc2ccc(F)cc2F)cc1	0	0	0	?	?
CCC(CO)NCc1ccc(OCC(O)c2ccccc2)c(OC)c1 (stereo not given)	0	0	0	0	0
CCOC(=O)C1=C(C)NC(SCC(N)=O)=C(C#N)C1c1cccs1 (stereo not given)	0	0	0	0	0
CCc1nc(Cl)c(C#N)c2c1CCCC2	0	0	0	0	13µM
CCOC(=O)N1CCC(N2CCCC(C(=O)c3ccc4cc(OC)ccc4c3)C2)CC1 (stereo not given)	0	0	0	0	23µM
CC(=O)c1ccc(NC(=O)c2ccc(-c3nc(COc4ccc(C)cc4)c(C)o3)cc2)cc1	0	0	0	?	-
O=C(/C=C/c1ccc(Cl)cc1)Nc1cc(S(=O)(=O)N2CCOCC2)ccc1N1CCOCC1	0	0	0	?	26µM
O=C(CCN1C(=O)/C(=C/c2ccccc2)SC1=S)N1CCCCCC1	?	?	0	21µM	?
CCc1ccccc1N(C)C(=O)Cc1c(C(=O)O)c(C)cn1C	0	0	0	-	-
Cc1nc(N2CCN(C(=O)c3ccco3)CC2)c2oc3ccccc3c2n1	0	0	0	20.6µM	?
Cc1cc(NC(=O)CSc2nc(C(C)C)nc3c2c(=O)n(C)c(=O)n3C)no1	0	0	0	0	0
COc1ccc(CCCc2nnc(SCC(=O)Nc3ccc(Cl)cc3)o2)cc1	0	0	0	21µM	-
CCOC(=O)N1CCN(C(=O)c2ccc3c(=O)n(Cc4ccc(OC)cc4)c(=S)[nH]c3c2)CC1	0	0	0	?	13µM
Cc1cc(C)cc(S(=O)(=O)c2cnc3ccccc3n2)c1	0	22µM	0	0	0
COc1ccc(CNC(=O)COC(=O)c2n[nH]c3ccccc23)cc1OC	-	0	0	?	16µM
O=C(/C=C/c1cccc(O)c1)c1ccc(N2CCOCC2)cc1	0	14.1µM	0	0	?

Compound activity as filed in PubChem.
